Experimental findings from PubChem BioAssay are described below.

The source made the active and inactive calls. Unless noted, how the calls were made is not given here.

Assay [1] in a line: compounds binding Alexa647 anti-His antibody – biochemical, small-molecule microarray, 635 nm fluorescence, artefact control for SMM control protein annotation, primary screen (AID 1128).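 Further: score merges feature fluorescence with signal-to-noise for each printed compound spot.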 Particulars: higher = more signal.
Assay [2] relates to Human papillomavirus type 1a E7 protein (residues 1-88). The experiment in a line: HPV1a E7 small-molecule binders, primary screen, biochemical, small-molecule microarray, residues 1-88, 635 nm (AID 1129). Particulars: small-molecule microarray binding, fluorescence 635 nm; higher = more signal.
The target of assay [3] is Focal adhesion kinase 1 (Homo sapiens) (UniProt Q05397). The experiment in a line: PTK2 protein binding on printed compound slides – biochemical, small-molecule microarray, 635/667 nm fluorescence, BSA, DTT, primary screen (AID 1130).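 Further: composite of spot emission at 667 nm and signal to noise over triplicate slides.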 Particulars: 635 nm fluorescence, higher = more signal.
Sequence of Focal adhesion kinase 1 (Homo sapiens) (Q05397 whole entry, looked up): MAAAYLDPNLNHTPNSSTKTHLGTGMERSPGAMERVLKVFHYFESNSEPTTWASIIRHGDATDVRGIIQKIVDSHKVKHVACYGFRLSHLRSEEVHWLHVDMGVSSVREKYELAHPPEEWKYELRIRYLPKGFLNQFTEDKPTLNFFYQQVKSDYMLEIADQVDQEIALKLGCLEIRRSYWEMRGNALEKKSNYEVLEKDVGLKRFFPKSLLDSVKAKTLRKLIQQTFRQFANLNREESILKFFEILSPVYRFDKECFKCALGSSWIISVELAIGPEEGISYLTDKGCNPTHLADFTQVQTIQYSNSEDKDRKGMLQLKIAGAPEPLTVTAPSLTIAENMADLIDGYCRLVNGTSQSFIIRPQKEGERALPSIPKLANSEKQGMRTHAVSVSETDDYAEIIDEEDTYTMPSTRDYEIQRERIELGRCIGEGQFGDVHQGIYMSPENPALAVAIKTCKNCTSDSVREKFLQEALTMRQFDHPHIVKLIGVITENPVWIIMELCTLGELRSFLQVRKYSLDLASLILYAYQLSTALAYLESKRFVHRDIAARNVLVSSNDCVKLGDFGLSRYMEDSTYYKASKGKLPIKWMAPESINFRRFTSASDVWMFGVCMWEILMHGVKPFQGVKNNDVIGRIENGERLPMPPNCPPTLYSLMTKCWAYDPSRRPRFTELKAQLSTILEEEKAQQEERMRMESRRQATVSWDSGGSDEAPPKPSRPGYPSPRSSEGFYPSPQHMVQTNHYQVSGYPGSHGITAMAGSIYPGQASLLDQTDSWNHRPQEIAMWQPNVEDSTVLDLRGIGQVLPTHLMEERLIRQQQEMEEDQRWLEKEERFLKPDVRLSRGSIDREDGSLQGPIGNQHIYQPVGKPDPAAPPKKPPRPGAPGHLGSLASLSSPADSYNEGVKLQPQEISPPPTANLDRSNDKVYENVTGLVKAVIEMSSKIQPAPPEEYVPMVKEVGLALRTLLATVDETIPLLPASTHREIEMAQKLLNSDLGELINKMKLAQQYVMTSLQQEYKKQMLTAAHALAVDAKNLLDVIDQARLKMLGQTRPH
Assay [4] relates to Fibrinogen (Alexa647-labelled). Briefly: Alexa647-fibrinogen binding to printed small molecules – biochemical, small-molecule microarray, 635/667 nm fluorescence, artefact control for SMM control-protein annotation, profiling panel (AID 1131).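 Further: z-score merges 667 nm fluorescence with per-spot signal-to-noise over triplicate slides.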 The settings on record: fibrinogen-A647 binding fluorescence, higher = more signal.
Assay [5] addresses Follistatin (Homo sapiens) (UniProt P19883). Briefly: FST protein binding to printed compounds – biochemical, small-molecule microarray, 635/667 nm fluorescence, primary screen (AID 1132). The settings on record: 635 nm fluorescence, higher = more signal.
Assay [6] addresses Fibroblast growth factor 2 (Homo sapiens) (UniProt P09038). The experiment in a line: basic fibroblast growth factor binding to printed compounds – biochemical, small-molecule microarray, 635/667 nm fluorescence, primary screen (AID 1133). Particulars: FGF2, fluorescence 635/667, higher = more signal.
The nature of assay [7]: JC-1 mitochondrial potential readout, lung cancer cells – cell-based, A549, JC-1 fluorescence, basal, 24 h, 100 nL, profiling panel (AID 1138).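 Further: A549 lung adenocarcinoma cells under basal conditions with no added stimulus; test concentration not given here.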 Particulars: higher = more signal.
Another assay has as its system Lefty1. Briefly: Lefty1 protein binding to printed compounds – biochemical, small-molecule microarray, 635/667 nm fluorescence, primary screen (AID 1139). Particulars: fluorescence 635/667, higher = more signal.
Assay [8] deals with wheat germ agglutinin (Triticum aestivum), Alexa647-labelled. The experiment in a line: Alexa647-WGA lectin binding to printed small molecules – biochemical, small-molecule microarray, 635/667 nm fluorescence, artefact control for SMM control-protein annotation, profiling panel (AID 1140).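 Further: score merges 667 nm feature emission with signal to noise over triplicate slides.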 Particulars: WGA-A647 binding, 635 nm fluorescence, higher = more signal.
Assay [9] has as its target Luciferin 4-monooxygenase (Photinus pyralis) (UniProt P08659). Briefly: inhibition of purified Photinus pyralis luciferase – biochemical, luminescence, purified enzyme, 2006 set, primary screen (AID 1141).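 Further: cell-free assay with purified firefly luciferase at 100 ng per well in PBS; test concentration not given here.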 The settings on record: purified firefly luciferase, SteadyGlo luminescence, 30 min; higher = more signal, called active from +8 up or from −8 down.
For assay [10], the system named is Wnt5a (protein binding on small-molecule microarray). Briefly: small molecules binding Wnt5a protein – biophysical, small-molecule microarray, 635/667 nm fluorescence, primary screen (AID 1142).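 Further: fluorescence read at 667 nm with signal to noise per printed feature.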 The settings on record: 635 nm fluorescence, higher = more signal.
Assay [11] in a line: ATP-based viability of Huh7 replicon cells – cell-based, CellTiter-Glo luminescence, basal, 48 h, cytotoxicity control for HCV replication inhibitor project, primary screen (AID 1143).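 Further: Huh7 hepatoma cells carrying a hepatitis C replication reporter with no stimulus; test concentration not given here.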 The settings on record: higher = more signal, called active from +8 up or from −8 down.
Assay [12] is described as follows: Pseudomonas biofilm growth suppression – PAO1 strain, BacTiter-Glo luminescence, LB-PBS, primary screen (AID 1144). The settings on record: P. aeruginosa PAO1 biofilm, 12 h, higher = more signal.
Assay [13] is described as follows: basal CRE-LacZ reporter activity in PC12 – cell-based, unstimulated, primary screen (AID 1145). Particulars: no forskolin, luminescence, 4.5 h, higher = more signal, called active from +8 up or from −8 down.
The nature of assay [14]: forskolin-driven CRE-LacZ activity in PC12 – cell-based, CRE-LacZ reporter, forskolin-stimulated, primary screen (AID 1146).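 Further: PC12 cells with 6xCRE LacZ reporter stimulated by forskolin 10 µM; beta-galactosidase reporter signal reflecting CREB driven transcription.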 Particulars: luminescence, 4.5 h, higher = more signal, called active from +8 up or from −8 down.
Assay [15] has as its target Streptavidin (Streptomyces avidinii) (UniProt P22629). The experiment in a line: compounds binding control protein streptavidin – biophysical, small-molecule microarray, 635/667 nm fluorescence, artefact control for SMM compound annotation, primary screen (AID 1147).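 Further: signal reflects streptavidin binding to arrayed compounds as a control protein.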 The settings on record: higher = more signal.
Assay [16] in a line: probe aInhba binding on compound microarray – biochemical, small-molecule microarray, 635/667 nm fluorescence, primary screen (AID 1148).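 Further: score merges 667nm spot fluorescence with signal-to-noise for antibody binding to printed compounds.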 Particulars: higher = more signal.
For assay [17], the target named is Torsin-1A (Homo sapiens) (UniProt O14656). Briefly: TOR1A wild-type binding on microarray – cell lysate, small-molecule microarray, lysate, 635/667 nm, primary screen (AID 1149). The settings on record: COS7 hTOR1A-WT lysate, 635 nm fluorescence, higher = more signal.
Sequence of Torsin-1A (Homo sapiens) (O14656 whole entry, looked up): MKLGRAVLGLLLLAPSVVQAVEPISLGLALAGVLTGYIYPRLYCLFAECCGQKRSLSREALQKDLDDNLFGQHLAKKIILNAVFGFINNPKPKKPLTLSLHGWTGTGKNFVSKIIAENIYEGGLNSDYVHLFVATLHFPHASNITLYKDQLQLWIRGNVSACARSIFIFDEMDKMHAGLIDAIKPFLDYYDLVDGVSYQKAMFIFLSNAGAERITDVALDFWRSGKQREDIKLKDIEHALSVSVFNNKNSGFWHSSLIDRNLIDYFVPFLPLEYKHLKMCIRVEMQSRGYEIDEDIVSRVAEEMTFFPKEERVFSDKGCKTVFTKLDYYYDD
Assay [18] shares this target. The experiment in a line: torsin A mutant lysate binding on microarrays – cell lysate, small-molecule microarray, COS7 lysate, 635/667 nm fluorescence, primary screen (AID 1150).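 Further: score pools 667 nm emission and signal to noise measuring lysate protein binding.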 The settings on record: COS7 hTOR1A mutant lysate, 635 nm fluorescence, higher = more signal.
Assay [19] has as its system Sonic hedgehog protein (Shh). The experiment in a line: Sonic hedgehog microarray binding compounds – biochemical, small-molecule microarray, 635/667 nm fluorescence, primary screen (AID 1151).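 Further: Shh protein binding to compounds spotted on small-molecule microarray slides; score combines spot fluorescence intensity with signal-to-noise across triplicate slides.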 Particulars: 635 nm fluorescence, higher = more signal.

Sequence of Luciferin 4-monooxygenase (Photinus pyralis) (P08659 whole entry, looked up): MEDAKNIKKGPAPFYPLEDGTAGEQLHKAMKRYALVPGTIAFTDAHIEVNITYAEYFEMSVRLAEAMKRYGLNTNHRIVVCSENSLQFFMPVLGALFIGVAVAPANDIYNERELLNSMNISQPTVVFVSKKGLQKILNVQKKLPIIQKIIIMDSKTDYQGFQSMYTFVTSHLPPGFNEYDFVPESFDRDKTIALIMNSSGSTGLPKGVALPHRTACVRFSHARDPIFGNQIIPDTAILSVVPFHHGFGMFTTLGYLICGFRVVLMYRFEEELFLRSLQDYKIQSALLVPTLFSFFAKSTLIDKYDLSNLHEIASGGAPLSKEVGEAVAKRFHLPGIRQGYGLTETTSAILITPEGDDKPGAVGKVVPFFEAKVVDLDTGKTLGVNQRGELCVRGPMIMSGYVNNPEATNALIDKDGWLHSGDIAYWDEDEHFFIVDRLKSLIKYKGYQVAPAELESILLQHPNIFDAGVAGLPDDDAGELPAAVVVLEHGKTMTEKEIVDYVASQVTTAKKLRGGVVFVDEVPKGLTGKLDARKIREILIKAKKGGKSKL
Sequence of Follistatin (Homo sapiens) (P19883 whole entry, looked up): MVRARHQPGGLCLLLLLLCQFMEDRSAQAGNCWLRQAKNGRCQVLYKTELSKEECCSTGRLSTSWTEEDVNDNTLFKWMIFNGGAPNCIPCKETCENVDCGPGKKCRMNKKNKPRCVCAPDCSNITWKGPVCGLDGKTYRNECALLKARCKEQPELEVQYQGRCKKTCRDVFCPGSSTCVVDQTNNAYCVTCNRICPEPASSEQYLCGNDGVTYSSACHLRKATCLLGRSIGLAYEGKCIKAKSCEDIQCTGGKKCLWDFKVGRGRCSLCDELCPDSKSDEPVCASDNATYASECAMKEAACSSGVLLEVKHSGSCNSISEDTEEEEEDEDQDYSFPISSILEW
Sequence of Fibroblast growth factor 2 (Homo sapiens) (P09038 whole entry, looked up): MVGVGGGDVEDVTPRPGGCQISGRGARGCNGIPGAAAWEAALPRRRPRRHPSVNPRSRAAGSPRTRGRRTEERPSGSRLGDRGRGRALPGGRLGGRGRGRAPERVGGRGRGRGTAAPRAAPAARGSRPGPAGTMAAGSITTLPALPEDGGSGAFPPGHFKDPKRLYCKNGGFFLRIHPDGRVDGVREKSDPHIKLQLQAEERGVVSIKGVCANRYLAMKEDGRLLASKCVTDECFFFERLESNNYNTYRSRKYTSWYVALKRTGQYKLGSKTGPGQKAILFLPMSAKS
Sequence of Streptavidin (Streptomyces avidinii) (P22629 whole entry, looked up): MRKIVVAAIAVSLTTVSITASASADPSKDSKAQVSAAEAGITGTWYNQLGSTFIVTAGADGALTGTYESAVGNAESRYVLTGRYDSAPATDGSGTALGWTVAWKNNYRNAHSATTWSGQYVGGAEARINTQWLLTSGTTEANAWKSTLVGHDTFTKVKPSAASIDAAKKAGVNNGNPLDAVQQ

Turning to `NC(=O)[C@H]1[C@@H]2C(=O)O[C@@H](c3ccccc3)[C@@H](c3ccccc3)N2[C@@H](c2ccc(O)cc2)[C@]12C(=O)Nc1ccc(C#CC3=CCCCC3)cc12`, the composite z-score in assay [1] is 2.5; in assay [2] it was 1.2; in assay [3], 0.985; in assay [4], 0.587; in assay [5] it was 0.959; in assay [6] it was -0.004. For the same compound, the composite z-score with Lefty1 is 0.542; in [8] it was 0.548; in assay [10] it was -0.0856; in [15], 0.185; in assay [16], -0.128; in the assay with Torsin-1A (Homo sapiens) [17] it was 0.509. Further, the results for the composite z-score (with Torsin-1A (Homo sapiens) [18]; in [19]) were 0.721 and 1.19, respectively. For the same compound, the z-score was -1.96 in assay [7]; -0.784 (inactive) in assay [9]; -3.73 (inactive) in [11]; 0.363 (inactive) in assay [12]; 0.478 (inactive) in assay [13]; 0.731 (inactive) in [14].

For the compound `COc1ccc([Si](C)(C)[C@@H]2[C@@H](CCn3cc([C@H](O)c4ccccc4)nn3)O[C@]3(C(=O)N(c4ccccc4)c4ccccc43)[C@H]2C)cc1`, the composite z-score in [1] is -0.684; in assay [2], 0.386; in assay [3], 0.474; in assay [4], -0.308; in assay [5], 0.586; in [6], 0.184. Also, the composite z-score in the assay with Lefty1 was 0.424; in assay [8], -0.348; in assay [10], -0.0872; in [15] it was -0.238; in assay [16] it was -0.22; with Torsin-1A (Homo sapiens) [17] it was 0.511. Besides, the composite z-score amounted to 0.283 with Torsin-1A (Homo sapiens) [18] and 0.618 in [19]. The z-score is 0.00801 in [7]; 0.389 (inactive) in assay [9]; -6.24 (inactive) in assay [11]; 0.506 (inactive) in assay [12]; 1.6 (inactive) in assay [13]; -0.897 (inactive) in assay [14].

As to `NCCCCCNC(=O)[C@@H]1C[C@@H]2C(=O)N3CCC[C@H]3C(=O)N2[C@@H]1c1ccc(O)cc1`, the composite z-score was 0.509 in assay [1]; 1.18 in [2]; 0.139 in assay [3]; 0.788 in assay [4]; 1.17 in assay [5]; 0.428 in [6]. Besides, the composite z-score worked out at 1.08 with Lefty1; 0.955 in assay [8]; 0.446 in assay [10]; 1.11 in assay [15]; 0.0706 in assay [16]; 0.778 with Torsin-1A (Homo sapiens) [17]. Also, the results for the composite z-score (with Torsin-1A (Homo sapiens) [18]; in assay [19]) were 1.1 and 0.468, respectively. For the same compound, the z-score is 0.375 in assay [7]; -0.444 (inactive) in assay [9]; -0.406 (inactive) in assay [11]; -0.113 (inactive) in assay [12]; 0.143 (inactive) in [13]; -0.707 (inactive) in assay [14].

On to `CC(C)[Si]1(C(C)C)OCc2cc(-c3ccc(-c4ccc(Cl)c(Cl)c4)o3)nc(CCc3ccccc3)c21`, for which the composite z-score in [1] is -1.14; in assay [2] it was -0.122; in assay [3], 0.164; in [4], -0.0058; in assay [5], -0.0289; in assay [6], -0.11. Further, the composite z-score with Lefty1 was 0.0028; in assay [8] it was 0.0809; in assay [10], 0.0947; in assay [15], -0.884; in [16], -0.179; with Torsin-1A (Homo sapiens) [17], -0.696. Further, the composite z-score with Torsin-1A (Homo sapiens) [18] was -0.436; in assay [19], 0.3. Also, the z-score was 1.4 in assay [7]; -2.45 (inactive) in assay [9]; -1.53 (inactive) in [11]; -0.612 (inactive) in [12]; -0.0247 (inactive) in assay [13]; 1.6 (inactive) in assay [14].
